# ± gives the standard deviation of the averaged measurements. Whole data set: some 33,000 sequences, median “E-score (dimensionless, -0.5 to 0.5)” near -0.049, cut for the highest 2% near 0.37. Shown is part of a subset that was picked to be rich in the highest values.
# Tested on: T1, PmTbr T-box DNA-binding domain (GST fusion)
# T1 sequence: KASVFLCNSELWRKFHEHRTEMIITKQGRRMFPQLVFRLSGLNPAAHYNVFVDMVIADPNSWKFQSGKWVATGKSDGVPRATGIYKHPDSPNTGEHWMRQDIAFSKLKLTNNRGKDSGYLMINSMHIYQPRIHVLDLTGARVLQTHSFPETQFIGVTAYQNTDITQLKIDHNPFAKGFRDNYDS
# Experiment: PBM E-score of 8-mer (E-score (dimensionless, -0.5 to 0.5)); Tbr is Tbrain of the sea star Patiria miniata (Pm) or the sea urchin Strongylocentrotus purpuratus (Sp); higher = stronger binding preference
# Conditions: the construct has about 5 more residues each side
# Method in brief: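 Primer extension turned Universal Agilent oligonucleotide arrays double-stranded. They were incubated with 200 nM protein in PBS (pH 7.5); the protein was a GST-fused Tbr T-box DNA-binding domain expressed in BL21 E. coli at 20 °C and purified on glutathione. Every ungapped 8-mer was scored from the scanned, quantified probe intensities, and the Universal PBM Analysis Suite gave each an enrichment E-score averaged over duplicate arrays.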
row,Sequence,PBM E-score of 8-mer
1,CATCAAAG,-0.0524 ± 0.035
2,ATAGAACC,-0.0785 ± 0.034
3,CGTGTTTC,0.126 ± 0.034
4,CAAGTGTG,0.433 ± 0.0066
5,ACCAACGA,0.0332 ± 0.14
6,ACACCCCG,0.397 ± 0.029
7,AACCTAAC,0.0221 ± 0.052
8,AGCGTTCG,0.214 ± 0.068
9,ATTGTGAG,0.2213 ± 0.00029
10,ACACTTAC,0.412 ± 0.0079
11,AACAGTGC,0.0577 ± 0.058
12,ACGACACT,0.298 ± 0.0045
13,GCTAGCAA,0.144 ± 0.015
14,GAGACCTA,-0.16 ± 0.033
15,AAAGGTGA,0.398 ± 0.025
16,TCGTTTCA,0.145 ± 0.031
17,ACCACCTC,0.341 ± 0.027
18,CCGGTGAG,0.0229 ± 0.12
19,AGTTGCGC,0.0703 ± 0.035
20,AGAACATG,-0.102 ± 0.0022
21,AAACAGGG,-0.081 ± 0.025
22,GGGACACC,0.216 ± 0.077
23,CATTCACC,-0.0785 ± 0.054

row,Sequence,PBM E-score of 8-mer
1,ATCGTTGA,-0.173 ± 0.031
2,GAACTATC,-0.095 ± 0.022
3,ACGCGAAC,0.203 ± 0.043
4,GAAACCGA,-0.0132 ± 0.073
5,ACGGTGTG,0.324 ± 0.012
6,ACTCAAAT,-0.125 ± 0.039
7,AAATAGGA,-0.294 ± 0.053
8,CTGTCACC,0.428 ± 0.013
9,CACCTTTC,0.411 ± 0.034
10,ATAACGCC,0.237 ± 0.023
11,CAGGTGCA,0.277 ± 0.021
12,AGCCCCAG,-0.138 ± 0.057
13,CACTAAGA,0.0202 ± 0.013
14,ACTGTTAT,0.0989 ± 0.046
15,ACTCGCAT,-0.0149 ± 0.006
16,AAAAGGTG,0.442 ± 0.012
17,CCCGAGGG,-0.251 ± 0.11
18,ATGGCACA,0.103 ± 0.0048
19,AACCTTTC,-0.105 ± 0.047
20,CGGGTCAC,0.113 ± 0.024
21,GCACAGCC,-0.192 ± 0.031
22,GGGCCCAA,-0.154 ± 0.022
23,GCGGCAGC,0.0309 ± 0.0077

row,Sequence,PBM E-score of 8-mer
1,GGTAAGTA,-0.0321 ± 0.051
2,AACCTCGG,-0.124 ± 0.033
3,ACAATCTA,-0.0816 ± 0.0069
4,GTGCTTGA,0.00432 ± 0.026
5,GGAGAGCC,-0.27 ± 0.039
6,CAGTGCGC,-0.0646 ± 0.032
7,GCCTCTTA,-0.0658 ± 0.019
8,ATGCTGCC,-0.293 ± 0.037
9,AAGGTGCG,0.45 ± 0.014
10,CCACCTGG,0.252 ± 0.0058
11,GACCTGAC,-0.0852 ± 0.017
12,GGCATGAA,-0.0787 ± 0.006
13,GTCACATA,0.263 ± 0.0064
14,ATTCGCGG,0.244 ± 0.039
15,AAGCGTGT,0.235 ± 0.017
16,CCGTCACC,0.356 ± 0.03
17,CCCAGATA,-0.233 ± 0.14
18,CAATAGCG,0.118 ± 0.13
19,TGTGAGAA,0.43 ± 0.0057
20,CTAGGTCA,0.00648 ± 0.021
21,TCCTCACA,0.3327 ± 0.0011
22,AGGGTATG,-0.218 ± 0.032
23,AACACCCA,0.348 ± 0.029

row,Sequence,PBM E-score of 8-mer
1,CACCTGTA,0.391 ± 0.009
2,GGTTCGAC,0.0606 ± 0.091
3,CTAGCGTA,0.0249 ± 0.015
4,ACCGTCGT,0.162 ± 0.045
5,CGCCTGAG,0.0681 ± 0.047
6,CTACATGA,-0.0685 ± 0.044
7,CCGACACA,0.37 ± 0.028
8,AGTTCGCC,0.0555 ± 0.091
9,CTCACATC,0.3693 ± 0.0021
10,CCTCGGTC,0.0608 ± 0.12
11,AGCGTGAT,0.207 ± 0.025
12,AAGTGCTA,0.448 ± 0.016
13,CGGATGCC,-0.239 ± 0.09
14,CGTCACCA,0.27 ± 0.054
15,CTTACACA,0.277 ± 0.012
16,AAGTGTCT,0.329 ± 0.022
17,CATTACCA,-0.0668 ± 0.0072
18,TAGGGTCA,-0.0997 ± 0.066
19,CTGACGAA,0.0955 ± 0.048
20,AGTAGAGA,-0.165 ± 0.0094
21,CTATCACC,0.431 ± 0.0063
22,GCTGACCC,-0.159 ± 0.14
23,CTTCAATC,0.0436 ± 0.043

row,Sequence,PBM E-score of 8-mer
1,CGCACATC,0.298 ± 0.055
2,ATTTAAGC,-0.191 ± 0.065
3,ACACCACC,0.405 ± 0.0043
4,TCAGTCGA,-0.0383 ± 0.035
5,CGACTTCC,-0.183 ± 0.002
6,ACACCTCA,0.47047 ± 0.00026
7,ACGTCGAC,0.115 ± 0.035
8,CACCTAAG,0.381 ± 0.021
9,CGTCACAC,0.433 ± 0.017
10,CGGCTGAG,-0.1 ± 0.073
11,ATTCACAG,0.355 ± 0.0076
12,CATTCGCA,0.3497 ± 0.0027
13,CCTTTCGA,-0.06 ± 0.02
14,TACTAGTA,-0.163 ± 0.035
15,ACACCCTG,0.426 ± 0.026
16,ATTGACAA,0.304 ± 0.043
17,CAGTAGAC,-0.0988 ± 0.05
18,CTTATCAC,0.331 ± 0.023
19,AATTCGAC,-0.0254 ± 0.029
20,GCTATCTA,-0.0532 ± 0.092
21,CTCAAGAG,0.00045 ± 0.0019
22,ATGGTTAC,-0.265 ± 0.029
23,GTCTCTCA,0.0943 ± 0.0041

row,Sequence,PBM E-score of 8-mer
1,CCCACCAC,-0.0276 ± 0.048
2,AGCGCGTG,0.27 ± 0.025
3,GCTTGGTA,-0.112 ± 0.032
4,CTGGTGTC,0.341 ± 0.023
5,ACAGGTGC,0.4412 ± 0.0022
6,AGTAACAG,0.037 ± 0.085
7,ACCTGTGA,0.4002 ± 0.002
8,CATTAGAC,-0.177 ± 0.0077
9,GGTCACAC,0.4613 ± 0.0012
10,ATAACCAA,-0.112 ± 0.038
11,GCAGGGGC,-0.193 ± 0.12
12,GTCCATGA,-0.052 ± 0.031
13,TGCGCTAA,0.247 ± 0.036
14,TAACACAA,0.313 ± 0.0094
15,GGCGAGAA,0.339 ± 0.005
16,CGGGTGTA,0.0538 ± 0.035
17,TCAATGCA,-0.268 ± 0.037
18,CCACCTGC,0.299 ± 0.02
19,AAACACCC,0.227 ± 0.027
20,CATAGATA,-0.161 ± 0.051
21,AGGTGTAA,0.47639 ± 0.00041
22,CGTGACGC,0.232 ± 0.0054
23,CTCGCGCC,0.401 ± 0.013

row,Sequence,PBM E-score of 8-mer
1,CGAGACTC,0.0667 ± 0.093
2,ATTGTCGG,0.0329 ± 0.01
3,GGCTTCAA,-0.121 ± 0.014
4,AAGTGTCC,0.281 ± 0.011
5,CGGTGGGC,-0.131 ± 0.04
6,GGGGGGCA,-0.327 ± 0.0093
7,ACAAGTGT,0.391 ± 0.0052
8,AGTGTGAC,0.467 ± 0.0075
9,GACACCGA,0.286 ± 0.024
10,CCGACACC,0.448 ± 0.018
11,TGCGAAAA,0.391 ± 0.03
12,AGCAACAG,0.0636 ± 0.029
13,ATCGCGAC,0.26 ± 0.021
14,CGGGCAAG,-0.0794 ± 0.036
15,GACGCGTA,0.0611 ± 0.022
16,AATGACAT,-0.101 ± 0.054
17,ATGTGCCG,0.0963 ± 0.036
18,AAGGTGAA,0.185 ± 0.013

# Reference: the supplement of paper PMC4166925
